According to PubChem BioAssay (NCATS):
“And” between values parts separate entries of the source, which are not always exact repeats. Equal values may be shown once. Records with an inconclusive call do not appear. The source made the active and inactive calls. Unless noted, calls come from the whole dose curve; as a rule, active = well fitted curve in the direction sought with a large enough effect; inconclusive = small, poorly fitted or top-dose-only effect, or another doubt; inactive = no such curve, though single readings can be large; an effect the other way counts as inactive or inconclusive.

Tests used:
[1] = Cell Viability - H-4-II-E (AID 543);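 note: cells exposed to compound for 40 hours; % is set by controls: 0 for no effect and ±100 for the full control effect; nearly all actives have a fitted effect of over 35% in size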
How it was run: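 Cells seeded at 1500 per well and rested 5 hr; compounds added; 40 hr incubation at 37 °C; CellTiter-Glo added, 20 min at room temperature; luminescence read. Hill-equation fits gave AC50.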

[2] = Cell Viability - SH-SY5Y (AID 544); conditions: SH-SY5Y neuroblastoma cell viability; viability change, negative = cytotoxic: at 92.2 µM (top of the series);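 note: cells exposed to compound for 40 hours; nearly all actives have a fitted effect of over 55% in size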
How it was run: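 Cells were plated at 1500 per well and allowed 5 hr at 37 °C. Compounds were added across a concentration range and incubated 40 hr at 37 °C. CellTiter-Glo was added for 20 min at room temperature before luminescence reading.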

[3] = Cell Viability - Renal Proximal Tubule (AID 545);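 note: cells exposed to compound for 40 hours; nearly all actives have a fitted effect of over 40% in size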
How it was run: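 Rat kidney proximal tubule cells, freshly isolated; 1000 cells/well, 5 hr settle, compound 40 hr 37 °C. CellTiter-Glo 20 min RT, luminescence read. AC50 by standard Hill fit.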

[4] = Cellular Toxicity (caspase-3) Hek293 (AID 664); conditions: HEK293 caspase-3 activation, DMSO = 0%, 100 µM tamoxifen = 100%; at 92.2 µM (top of the series);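 note: cells exposed to compound for 16 h at 37 °C before readout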
How it was run: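 qHTS, HEK293 (human embryonic kidney), 16 h cpd exposure in complete medium. Caspase-3/7 activation = luminescence increase; normalized to DMSO/100 uM tamoxifen; Hill-fit AC50.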

[5] = Cell Viability - LYMP2-003 (AID 965);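 note: cells exposed to compounds for 24 h before reading; 0% = DMSO only and full effect = 92 µM tetraoctylammonium bromide; nearly all actives have a fitted effect of over 50% in size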
How it was run: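 CellTiter-Glo luminescence (cellular ATP) after 24 h compound exposure at 37 C in complete medium; 2500 cells/well, 5 h settling beforehand. Concentration-response fitted to standard Hill equation for AC50. Tetraoctylammonium bromide served as positive control.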

[6] = Cell Viability - LYMP2-009 (AID 968);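 note: 0% = DMSO alone and the full-kill end = tetraoctylammonium bromide at 92 µM; nearly all actives have a fitted effect of over 55% in size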
[7] = Cell Viability - LYMP2-013 (AID 970);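 note: 0% = DMSO only and full inhibition = tetraoctylammonium bromide control; nearly all actives have a fitted effect of over 55% in size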
How it was run: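 Cytotoxicity is scored as a concentration-dependent drop in intracellular ATP in human lymphoblastoid cells after 24 hr compound exposure at 37 C. ATP is quantified by luciferase luminescence, and AC50 values come from Hill-equation modeling.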

[8] = Cell Viability - LYMP2-019 (AID 973);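 note: 0% = DMSO alone and full effect = 92 µM tetraoctylammonium bromide; nearly all actives have a fitted effect of over 55% in size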
How it was run: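 Cytotoxicity is scored as a concentration-dependent drop in cellular ATP after cells (2500/well) receive compound for 24 hr at 37 C. Tetraoctylammonium bromide serves as positive control.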

[9] = Cell Viability - LYMP2-025 (AID 976);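 note: plate controls were DMSO only for no effect and tetraoctylammonium bromide control for full effect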
How it was run: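 Acute cytotoxicity is scored as a concentration-dependent fall in intracellular ATP, measured by luciferase luminescence, in human lymphoblastoid LYMP2-025 cells exposed to compound for 24 hours at 37 C. AC50 values come from standard Hill fits.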

[10] = Cell Viability - LYMP2-002 (AID 977);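 note: plate controls were DMSO only for no effect and 92 µM tetraoctylammonium bromide for full effect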
How it was run: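 Human lymphoblastoid cells (2500/well) in complete medium were preincubated 5 hr at 37 C, then exposed to compounds for 24 hr at 37 C. Intracellular ATP was read by CellTiter-Glo luminescence; AC50 came from Hill-equation concentration-response fits.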

[11] = Cell Viability - LYMP2-006 (AID 978); note: % is set by controls: 0 for no effect and ±100 for the full control effect; nearly all actives have a fitted effect of over 60% in size
How it was run: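 qHTS, 1536-well; 2500 cells/well, 5 hr 37 C; cpd 24 hr 37 C; CellTiter-Glo 30 min RT; luminescence. Tetraoctylammonium bromide pos. ctrl. AC50 via Hill eqn.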

[12] = Cell Viability - LYMP2-008 (AID 980); note: % is set by controls: 0 for no effect and ±100 for the full control effect; nearly all actives have a fitted effect of over 60% in size
How it was run: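 Cells seeded at 2500/well and rested 5 hr at 37 C; compounds added over a concentration range and incubated 24 hr at 37 C; CellTiter-Glo added, 30 min at room temperature; luminescence read and AC50 fitted with Hill model.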

[13] = Cell Viability - LYMP2-012 (AID 982)
[14] = Cell Viability - LYMP2-020 (AID 986)
How it was run: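 Seed 2500 cells per well and incubate 5 hr at 37 C. Add compounds at a concentration series and incubate 24 hr at 37 C. Add CellTiter-Glo, wait 30 min at RT, read luminescence, and fit a Hill curve for AC50.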

[15] = Cell Viability - LYMP2-022 (AID 987)
How it was run: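 Cells were seeded at 2500 per well, rested 5 hr at 37 C, and treated with titrated compounds for 24 hr at 37 C. Cellular ATP was then quantified by luciferase luminescence, and AC50 values were derived from Hill-modelled concentration-response curves.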

[16] = Cell Viability - LYMP2-026 (AID 989); note: % is set by controls: 0 for no effect and ±100 for the full control effect; nearly all actives have a fitted effect of over 50% in size
How it was run: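 Cells are seeded at 2500 per well and held 5 hr at 37 C. Compounds are added in concentration series for 24 hr, then CellTiter-Glo reagent is applied and luminescence read.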

[17] = Cell Viability - LYMP1-002 - Assay at 40 hr (AID 994);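 note: 0% = DMSO only and full inhibition = 92 µM tetraoctylammonium bromide; nearly all actives have a fitted effect of over 60% in size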
How it was run: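 Cells are plated at 2500 per well and rested 5 hr at 37 C. Compounds are added and incubated 40 hr at 37 C. CellTiter-Glo reagent is added for 30 min at room temperature before luminescence is read.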

[18] = qHTS assay for small molecule agonists of retinoid X receptor alpha signaling (AID 588544; calls by dose curve;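 for activation: 0% = DMSO basal wells and 100% = reference agonist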); conditions: HEK293T RXRa-UAS-bla, beta-lactamase reporter, 18 h; 530 nm emission
[19] = target: Retinoic acid receptor RXR-alpha (Homo sapiens) (UniProt P19793); experiment: as above
Sequence of Retinoic acid receptor RXR-alpha (Homo sapiens) (P19793 whole entry, looked up): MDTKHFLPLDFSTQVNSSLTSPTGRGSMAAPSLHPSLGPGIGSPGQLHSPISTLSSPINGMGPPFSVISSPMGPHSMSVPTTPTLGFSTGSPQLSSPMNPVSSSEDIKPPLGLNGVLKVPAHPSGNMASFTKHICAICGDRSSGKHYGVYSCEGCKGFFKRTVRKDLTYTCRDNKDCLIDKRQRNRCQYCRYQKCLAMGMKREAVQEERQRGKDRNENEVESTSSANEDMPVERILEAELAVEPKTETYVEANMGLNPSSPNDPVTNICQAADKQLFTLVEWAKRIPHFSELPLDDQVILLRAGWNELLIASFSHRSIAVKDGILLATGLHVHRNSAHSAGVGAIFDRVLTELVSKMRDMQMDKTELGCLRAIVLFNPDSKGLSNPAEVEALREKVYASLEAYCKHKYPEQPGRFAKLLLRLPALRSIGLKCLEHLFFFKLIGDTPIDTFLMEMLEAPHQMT

[20] = target: Tumor necrosis factor (Homo sapiens) (UniProt P01375); experiment: qHTS assay to identify small molecules that stimulate Tumor Necrosis Factor-alpha (TNF-alpha) secretion (AID 651757; active = well fitted curve in the direction sought with a large enough effect in the signal ratio; the % refers to the signal ratio; note: 0% is about no effect)
Sequence of Tumor necrosis factor (Homo sapiens) (P01375 whole entry, looked up): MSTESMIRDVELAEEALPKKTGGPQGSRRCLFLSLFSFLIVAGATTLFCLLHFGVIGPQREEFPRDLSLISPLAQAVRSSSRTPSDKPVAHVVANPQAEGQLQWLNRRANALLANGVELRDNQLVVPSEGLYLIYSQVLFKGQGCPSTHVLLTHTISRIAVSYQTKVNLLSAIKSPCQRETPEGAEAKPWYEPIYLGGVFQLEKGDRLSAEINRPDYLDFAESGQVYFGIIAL
How it was run: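 Human monocytic THP-1 cells are plated, treated with compound and held at 37 C for 17 hrs. Labeled anti-TNF-alpha antibody mixture is then added; after 3 hr at room temperature, TR-FRET signal reports secreted TNF-alpha.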

CCCCC#N
2.48%: max response [18]
inactive: Potency [1] | Potency [2] | outcome [3] | caspase-3 activation [4] -1.9% | Potency [5] | Potency [6] | Potency [7] | Potency [8] | Potency [9] | Potency [10] | Potency [11] | Potency [12] | Potency [13] | Potency [14] | Potency [15] | Potency [16] | Potency [17] | outcome [19] | outcome [20]

CC(C)(C)c1ccccc1O
-1.25% and -13.7%: max response [18]
inactive: Potency [1] | Potency [2] | outcome [3] | caspase-3 activation [4] -1.2% | Potency [5] | Potency [6] | Potency [7] | Potency [8] | Potency [9] | Potency [10] | Potency [11] | Potency [12] | Potency [13] | Potency [14] | Potency [15] | Potency [16] | Potency [17] | outcome [19] | outcome [20]

ClCCBr
inactive: Potency [1] | Potency [2] | outcome [3] | caspase-3 activation [4] -0.69% | Potency [5] | Potency [6] | Potency [7] | Potency [8] | Potency [9] | Potency [10] | Potency [11] | Potency [12] | Potency [13] | Potency [14] | Potency [15] | Potency [16] | Potency [17] | outcome [19] | outcome [20]
-16.9%: max response [18]

ClP(Cl)(Cl)(Cl)Cl
inactive: Potency [1] | outcome [3] | caspase-3 activation [4] -1.32% | Potency [5] | Potency [6] | Potency [7] | Potency [8] | Potency [9] | Potency [10] | Potency [11] | Potency [12] | Potency [13] | Potency [14] | Potency [15] | Potency [16] | Potency [17] | outcome [19] | outcome [20]
5.7%: max response [18]

C=CCc1cc(OC)c2c(c1)OCO2
-17.2%: max response [18]
inactive: Potency [1] | Potency [2] | outcome [3] | caspase-3 activation [4] 1.27% | Potency [5] | Potency [6] | Potency [7] | Potency [8] | Potency [9] | Potency [10] | Potency [11] | Potency [12] | Potency [13] | Potency [14] | Potency [15] | Potency [16] | Potency [17] | outcome [19] | outcome [20]

CN=C=O
-13%: max response [18]
inactive: Potency [1] | Potency [2] | outcome [3] | caspase-3 activation [4] 1.04% | Potency [5] | Potency [6] | Potency [7] | Potency [8] | Potency [9] | Potency [10] | Potency [11] | Potency [12] | Potency [13] | Potency [14] | Potency [15] | Potency [16] | Potency [17] | outcome [19] | outcome [20]

CCOC(=O)CBr
8.56%: max response [18]
inactive: Potency [1] | Potency [2] | outcome [3] | caspase-3 activation [4] 1.06% | Potency [5] | Potency [6] | Potency [7] | Potency [8] | Potency [9] | Potency [10] | Potency [11] | Potency [12] | Potency [13] | Potency [14] | Potency [15] | Potency [16] | Potency [17] | outcome [19] | outcome [20]

Cc1ccccc1[N+](=O)[O-]
inactive: Potency [1] | Potency [2] | outcome [3] | caspase-3 activation [4] -0.618% | Potency [5] | Potency [6] | Potency [7] | Potency [8] | Potency [9] | Potency [11] | Potency [12] | Potency [13] | Potency [14] | Potency [15] | Potency [16] | Potency [17] | outcome [19] | outcome [20]
-2.95%: max response [18]

Clc1ccc(C(Cl)(Cl)Cl)c(Cl)c1
-5.84%: max response [18]
inactive: Potency [1] | Potency [2] | outcome [3] | caspase-3 activation [4] 0.186% | Potency [5] | Potency [6] | Potency [7] | Potency [8] | Potency [9] | Potency [10] | Potency [11] | Potency [12] | Potency [13] | Potency [14] | Potency [15] | Potency [16] | Potency [17] | outcome [19] | outcome [20]

[O-][Cl+2]([O-])O
6.62%: max response [18]
inactive: Potency [1] | Potency [2] | outcome [3] | caspase-3 activation [4] -0.13% | Potency [5] | Potency [6] | Potency [7] | Potency [8] | Potency [9] | Potency [10] | Potency [11] | Potency [12] | Potency [13] | Potency [14] | Potency [15] | Potency [16] | Potency [17] | outcome [19] | outcome [20]

O=[N+]([O-])c1cccc2c([N+](=O)[O-])cccc12
inactive: Potency [1] | Potency [2] | outcome [3] | caspase-3 activation [4] -0.427% | Potency [5] | Potency [6] | Potency [7] | Potency [8] | Potency [9] | Potency [10] | Potency [11] | Potency [12] | Potency [13] | Potency [14] | Potency [15] | Potency [16] | Potency [17] | outcome [19] | outcome [20]
-11.5%: max response [18]

O=C(Cl)OCc1ccccc1
inactive: Potency [1] | Potency [2] | outcome [3] | caspase-3 activation [4] 0.783% | Potency [5] | Potency [6] | Potency [7] | Potency [8] | Potency [9] | Potency [10] | Potency [11] | Potency [12] | Potency [13] | Potency [14] | Potency [15] | Potency [16] | Potency [17] | outcome [19] | outcome [20]
-1.31%: max response [18]

CCC[N+](=O)[O-]
inactive: Potency [1] | Potency [2] | outcome [3] | caspase-3 activation [4] 0.185% | Potency [5] | Potency [6] | Potency [7] | Potency [8] | Potency [9] | Potency [10] | Potency [11] | Potency [12] | Potency [13] | Potency [14] | Potency [15] | Potency [16] | Potency [17] | outcome [19] | outcome [20]
-16.6%: max response [18]

Nc1cc(Cl)ccc1Cl
-19.1%: max response [18]
inactive: Potency [1] | Potency [2] | outcome [3] | caspase-3 activation [4] -0.435% | Potency [5] | Potency [6] | Potency [7] | Potency [8] | Potency [9] | Potency [10] | Potency [11] | Potency [12] | Potency [13] | Potency [14] | Potency [15] | Potency [16] | Potency [17] | outcome [19] | outcome [20]

CC(C)(C)C(O)(CCc1ccc(Cl)cc1)Cn1cncn1 (stereo not drawn)
inactive: Potency [1] | Potency [2] | outcome [3] | caspase-3 activation [4] 3.2% | Potency [5] | Potency [6] | Potency [7] | Potency [8] | Potency [9] | Potency [10] | Potency [11] | Potency [12] | Potency [13] | Potency [14] | Potency [15] | Potency [16] | Potency [17] | outcome [19] | outcome [20]
-9.24% and 6.75%: max response [18]
